Data on 41 compounds can be found in PubChem BioAssay (NCATS).

The nature of assay [1]: Cytotoxicity counterscreen for inhibitors of SARS-CoV-2 cell entry (AID 1645845). Further: nearly all actives have a fitted effect of over 50% in size. In short, it runs like this:
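After a 15 min room-temperature ATPLite 1step step, luminescence reflected ATP remaining in HEK293-ACE2 cells exposed to compound for 1 h plus 48 h at 37 C, with percent activity set by cell and no-cell controls.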
(In general: Counterscreens check selectivity or assay interference.)

Assay [2] is described as follows: Primary qHTS to identify inhibitors of SARS-CoV-2 cell entry (AID 1645846). Further: nearly all actives have a fitted effect of over 45% in size. Further: potency means the concentration at half of the fitted maximal effect. Conditions: activity change, negative = inhibition: at 57.1 µM (top of the series) unless noted. In short, it runs like this: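 HEK293 cells stably expressing human ACE2, pre-treated 1 h with compound, then infected with MLV particles pseudotyped with Wuhan-Hu-1 spike (C-terminal 19-aa truncation). Luciferase luminescence after 48 h at 37 °C, normalised to spike PP and bald PP.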
(In general: Quantitative high-throughput screening tests each substance at several concentrations.)

Inconclusive results are not listed. A call without a number means that no potency is given here. The source made the active and inactive calls. The call rests on the fitted dose curve.

Turning to `CN/C(=C\[N+](=O)[O-])NCCSCc1csc(CN(C)C)n1`, the Potency result in assay [1] and in assay [2] was “inactive” throughout.
`O=C(O)C[C@H](O)C[C@H](O)/C=C/c1c(C2CC2)nc2ccccc2c1-c1ccc(F)cc1`: the Potency entry in assay [1] was “inactive”. Moreover, the activity change, negative = inhibition in assay [2] was -3.35%.
Turning to `Nc1nc(Cl)nc2c1ncn2[C@@H]1O[C@H](CO)[C@@H](O)[C@@H]1F`, in assay [1], the Potency entry was “inactive”. Moreover, the Potency in assay [2] was 22.4 µM (active).
The matching figures for `C=CCc1ccc(O)c(OC)c1`: “inactive” and “inactive”.
For the compound `CC1c2ccccc2CN1NC(=O)c1ccc(Cl)c(S(N)(=O)=O)c1` (stereo unspecified), the Potency result in assay [1] was “inactive”. Further, in assay [2], the activity change, negative = inhibition was -22.6%.
For `NCCS(=O)(=O)O`, the Potency entry in assay [1] and in assay [2] was “inactive” in each case. Moreover, the activity change, negative = inhibition in assay [2] was -2.14%.
With `CO[C@@H]1[C@@H](OC(N)=O)[C@@H](O)[C@H](Oc2ccc3c(O)c(NC(=O)c4ccc(O)c(CC=C(C)C)c4)c(=O)oc3c2C)OC1(C)C`, the Potency entry in assay [1] is “inactive”. Moreover, in assay [2], the Potency entry was “inactive” and the activity change, negative = inhibition was 0.81%.
On to `O=C(NCC1CCCCN1)c1cc(OCC(F)(F)F)ccc1OCC(F)(F)F` (stereo unspecified), for which, in assay [1], the Potency entry is “inactive”. For the same compound, in assay [2], the Potency entry was “inactive” and the activity change, negative = inhibition is -8.95%.
For the compound `CN(CC1(C)CCCO1)S(=O)(=O)c1ccc(Cl)c(S(N)(=O)=O)c1` (stereo unspecified), the Potency entry in assay [1] is “inactive”. In assay [2], the activity change, negative = inhibition is -32.6%.
The matching figures for `CCCCCCCCCCCCCCCC(=O)OCCC1CCN(CCCN2c3ccccc3Sc3ccc(S(=O)(=O)N(C)C)cc32)CC1`: “inactive” and -4.81%.
For the compound `Cc1cc(O)cc2c1O[C@](C)(CCC[C@H](C)CCC[C@H](C)CCCC(C)C)CC2`, the Potency entry in assay [1] and in assay [2] was “inactive” throughout.
`Cc1cc(C)c(NC(=O)CN(CC(=O)O)CC(=O)O)c(C)c1Br`: the Potency entry in assay [1] was “inactive”. Further, the activity change, negative = inhibition in assay [2] is -26.2%.
The matching figures for `O=[N+]([O-])c1cncn1CCN1CCOCC1`: “inactive” and -6.13%.
For `CN(C)C(=O)Oc1ccc[n+](C)c1`, the Potency result in assay [1] and in assay [2] was “inactive” each time.
Regarding `Nc1nc(N)nc(-c2cc(Cl)ccc2Cl)n1`, the Potency entry in assay [1] and in assay [2] was “inactive” throughout.
As for `COc1cc2c3cc1Oc1cc(ccc1O)C[C@@H]1c4c(cc(OC)c(O)c4Oc4ccc(cc4)C[C@@H]3N(C)CC2)CC[N+]1(C)C`, the Potency entry in assay [1] and in assay [2] was “inactive” each time.
As for `O=S(=O)(O)CCS`, the Potency entry in assay [1] and in assay [2] was “inactive” each time. The activity change, negative = inhibition in assay [2] is 1.92%.
Regarding `CCCCC(O)/C=C(C)/C=C/C=C/C(=O)N1CCCC1=O` (stereo unspecified), the Potency entry in assay [1] was “inactive”. Further, in assay [2], the activity change, negative = inhibition was -3.29%.
As to `C[N+]1(C)[C@@H]2CC(OC(=O)[C@H](CO)c3ccccc3)C[C@H]1[C@@H]1O[C@@H]12` (stereo partly specified), the Potency result in assay [1] and in assay [2] was “inactive” each time.
`Nc1nc(/C(=C/CC(=O)O)C(=O)N[C@@H]2C(=O)N3C(C(=O)O)=CCS[C@H]23)cs1`: the Potency entry in assay [1] was “inactive”. For the same compound, the activity change, negative = inhibition in assay [2] was -21.3%.
The matching figures for `CC(C)=CCC/C(C)=C/CO`: “inactive” and 2.42%.
In the case of `C[C@]12C=CC(=O)C=C1CC[C@@H]1[C@@H]2C(=O)C[C@@]2(C)[C@H]1CC[C@]2(O)C(=O)CO`, the Potency result in assay [1] and in assay [2] was “inactive” throughout. Also, the activity change, negative = inhibition in assay [2] was -11.4%.
In the case of `COc1cc(NS(=O)(=O)c2ccc(N)cc2)nc(C)n1`, the Potency entry in assay [1] and in assay [2] was “inactive” in each case.
Regarding `O=C(O)CCC(=O)O`, the Potency entry in assay [1] and in assay [2] was “inactive” each time.
As for `O=C(OOC(=O)c1ccccc1)c1ccccc1`, the Potency entry in assay [1] and in assay [2] was “inactive” throughout.
Consider `NC(=O)NC1NC(=O)NC1=O` (stereo unspecified), for which the Potency result in assay [1] and in assay [2] was “inactive” in each case.
For `Cc1cccc(C)c1NC(=O)CC12CCCN1CCC2`, the Potency entry in assay [1] is “inactive”. The activity change, negative = inhibition in assay [2] is -23.5%.
On to `O=C(O)c1cc(=O)[nH]c(=O)[nH]1`, for which the Potency entry in assay [1] is “inactive”. Also, in assay [2], the Potency result was “inactive” and the activity change, negative = inhibition was -5.5%.
On to `CC[N+](CC)(CC)CCOc1cccc(OCC[N+](CC)(CC)CC)c1OCC[N+](CC)(CC)CC`, for which the Potency result in assay [1] and in assay [2] was “inactive” throughout.
As to `CC(C(=O)O)c1ccc(C(=O)c2ccccc2)s1` (stereo unspecified), the Potency entry in assay [1] and in assay [2] was “inactive” each time.
As for `CCC(=O)c1c(O)cc(O)cc1O`, the Potency entry in assay [1] was “inactive”. In assay [2], the activity change, negative = inhibition was -5.3%.
In the same order, the values of `CCOc1ccc(NC(=O)CC(C)O)cc1` (stereo unspecified) are “inactive” and -25.9%.
On to `O=c1[nH]c(=O)n([C@H]2O[C@H](CO)[C@@H](O)[C@@H]2O)cc1/C=C\Br`, for which the Potency entry in assay [1] and in assay [2] was “inactive” throughout.
Turning to `C[N+](C)(CCOc1ccccc1)Cc1cccs1`, in assay [1], the Potency result is “inactive”. For the same compound, the activity change, negative = inhibition in assay [2] is -23%.
With `CCc1oc2ccccc2c1C(=O)c1cc(I)c(O)c(I)c1`, the Potency entry in assay [1] is “inactive”. In addition, the activity change, negative = inhibition in assay [2] is -21.9%.
Turning to `CC[C@H](C)C(=O)O[C@H]1C[C@H](O)C=C2C=C[C@H](C)[C@H](CC[C@@H](O)C[C@@H](O)CC(=O)O)[C@H]21`, the Potency result in assay [1] was “inactive”. In assay [2], the Potency result was “inactive” and the activity change, negative = inhibition was -12.2%.
Consider `CC(=O)OCC(=O)[C@@]1(OC(C)=O)[C@@H](C)C[C@H]2[C@@H]3C[C@H](F)C4=CC(=O)C=C[C@]4(C)[C@@]3(F)[C@@H](O)C[C@@]21C`, for which the Potency result in assay [1] and in assay [2] was “inactive” throughout.
As for `O=c1cc[nH]c(=O)[nH]1`, the Potency result in assay [1] is “inactive”. Further, the activity change, negative = inhibition in assay [2] was -14.8%.
In the case of `O=c1[nH]c(=O)n([C@H]2C[C@H](O)[C@@H](CO)O2)cc1I`, in assay [1], the Potency entry is “inactive”. In assay [2], the Potency was 15.8 µM (active).
`COc1ccc(C(=O)CC(=O)c2ccc(C(C)(C)C)cc2)cc1`: the Potency result in assay [1] is “inactive”. For the same compound, in assay [2], the Potency result was “inactive” and the activity change, negative = inhibition is -3.57%.
`CCC1(C)CC(=O)NC1=O` (stereo unspecified): the Potency entry in assay [1] and in assay [2] was “inactive” throughout. Moreover, the activity change, negative = inhibition in assay [2] was -9.22% [at 114 µM].
